Several values for one entry are separate records, joined by “and”; a condition that tells them apart may be missing. Identical values can stand only once. Inconclusive results are not listed. Activity calls are given as the source filed them. Calls follow the shape of the full dose curve. Starred links: 1 amine or outer side, 2 acyl side, 3 side chain; linkers in the order of their positions; H or OH if unused. Positions of bridges follow the written chain, without caps; N, C: chain ends. Non-standard residues stand in square brackets, D forms with d. Residues, ends and D or L forms follow the SMILES beside them. ξ: configuration not given here. *: point of attachment. ΔAla(3-NHCONH2) = NC(=O)NC=C(N)C(=O)O; X1 = NC1=NCCC(C(N[*:1])C(=O)[*:2])N1; ξβ3hOrn = NCCCC(N)CC(=O)*; Dap = NC[CH](N)C(=O)O
Tests used:
[1] = Primary qHTS for Huh7 cytotoxicity: counterscreen for inhibitors of MERS-S pseudotyped particle cell entry (AID 1479147); as to activity change, negative = cytotoxicity: % is scaled to controls: 0 for no effect and ±100 for the full control effect
[2] = Primary qHTS for inhibitors of MERS-S pseudo-typed particle cell entry (AID 1479149); also: nearly all actives have a fitted effect of over 60% in size; as to activity change, negative = inhibition: % is scaled to controls: 0 for no effect and ±100 for the full control effect
[3] = Primary qHTS for Vero E6 cytotoxicity: counterscreen for inhibitors of SARS-S pseudo-typed particle cell entry (AID 1479150); as to activity change, negative = cytotoxicity: % is scaled to controls: 0 for no effect and ±100 for the full control effect
[4] = Cytotoxicity counterscreen for inhibitors of SARS-CoV-2 cell entry (AID 1645845); also: nearly all actives have a fitted effect of over 50% in size; as to activity change, negative = cytotoxicity: % is scaled to controls: 0 for no effect and ±100 for the full control effect
How it was run: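 ATP-content luminescence (ATPLite 1step, 15 min RT) read after 48 h compound exposure of Expi293F cells stably expressing human ACE2; normalized to cells-only wells and media-only wells.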

[5] = Primary qHTS to identify inhibitors of SARS-CoV-2 cell entry (AID 1645846); also: nearly all actives have a fitted effect of over 45% in size
How it was run: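 Inhibition of spike-mediated entry was scored in human ACE2-transfected Expi293F cells. Particles were MLV-pseudotyped with Wuhan-Hu-1 S carrying a 19-aa C-terminal deletion; signal was luciferase after two days, scaled between spike PP and fusion-protein-free PP.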

[6] = activity change, negative = inhibition: at 57.1 µM (top of the series) unless noted

CC(C)(C)NC(=O)[C@H]1CC[C@H]2[C@@H]3CC[C@H]4NC(=O)C=C[C@]4(C)[C@H]3CC[C@]12C
inactive: Potency [1] | Potency [2] | Potency [3] | Potency [4] | Potency [5, 6]

CC[C@@H](CO)NCCN[C@@H](CC)CO
-13.9%: activity change, negative = inhibition [5, 6]
inactive: Potency [1] | Potency [2] | Potency [3] | Potency [4]

O=C(C1CCCCC1)N1CC(=O)N2CCc3ccccc3C2C1 (stereo unspecified)
inactive: Potency [1] | Potency [2] | Potency [3] | Potency [4] | Potency [5, 6]

O=C(NCCN1CCOCC1)c1ccc(Cl)cc1
inactive: Potency [1] | Potency [2] | Potency [3] | Potency [4] | Potency [5, 6]

O=C(O)c1cn(C2CC2)c2cc(N3CCNCC3)c(F)cc2c1=O
-1.6%: activity change, negative = inhibition ([5]; SARS-CoV-2 pseudovirus cell entry assay, luminescence, at 11.3 µM (top of the series))
4.56%: activity change, negative = inhibition ([5]; SARS-CoV-2 pseudovirus cell entry assay, luminescence, at 57.1 µM (top of the series))
inactive: Potency [1] | Potency [2] | Potency [3] | Potency [4]

CC1Cc2ccccc2N1NC(=O)c1ccc(Cl)c(S(N)(=O)=O)c1 (stereo unspecified)
3.64%: activity change, negative = inhibition [5, 6]
inactive: Potency [1] | Potency [2] | Potency [3] | Potency [4] | Potency [5, 6]

O=NN(CCCl)C(=O)NC1CCCCC1
-8.29%: activity change, negative = inhibition [5, 6]
inactive: Potency [1] | Potency [2] | Potency [3] | Potency [4] | Potency [5, 6]

CC(=O)Oc1cc2c(s1)CCN(C(C(=O)C1CC1)c1ccccc1F)C2 (stereo unspecified)
inactive: Potency [1] | Potency [2] | Potency [3] | Potency [4] | Potency [5, 6]
-16.4%: activity change, negative = inhibition [5, 6]

CCN(CCO)CCCC(C)Nc1ccnc2cc(Cl)ccc12 (stereo unspecified)
-16.5% [at 5.25 µM]: activity change, negative = inhibition [5, 6]
inactive: outcome [1] inactive [at 5.34 µM] | activity change, negative = inhibition [2] 3.49% [at 5.34 µM] | outcome [3] inactive [at 5.34 µM] | activity change, negative = cytotoxicity [4] -4.65% [at 5.25 µM] and -23.5% [at 5.25 µM] | outcome [5, 6] inactive [at 5.25 µM]

NCCCC(N)CC(=O)NCC1NC(=O)C(CO)NC(=O)C(N)CNC(=O)C(C2CCN=C(N)N2)NC(=O)C(=CNC(N)=O)NC1=O (stereo not drawn) (H-[Dap]S[Dap](ξβ3hOrn)[ΔAla(3-NHCONH2)][X1]; lactam 1-C; configuration not given here)
3.17% [at 0.702 µM]: activity change, negative = inhibition [5, 6]
inactive: activity change, negative = cytotoxicity [1] 3.81% [at 0.573 µM] | outcome [2] inactive [at 0.573 µM] | outcome [3] inactive [at 0.573 µM] | outcome [4] inactive [at 0.702 µM]

CNCCc1ccccn1
inactive: Potency [1] | Potency [2] | Potency [3] | Potency [4] | Potency [5, 6]

CC(C)NCC(O)COc1ccc(CCOCC2CC2)cc1 (stereo unspecified)
-14.6% and -1.57%: activity change, negative = inhibition [5, 6]
inactive: Potency [1] | Potency [2] | Potency [3] | Potency [4]

NC(=O)OCC(COC(N)=O)c1ccccc1
inactive: Potency [1] | Potency [2] | Potency [3] | Potency [4] | Potency [5, 6]
-1.23%: activity change, negative = inhibition [5, 6]

CCN(C)C(=O)Oc1cccc([C@H](C)N(C)C)c1
inactive: Potency [1] | Potency [2] | Potency [3] | Potency [4] | Potency [5, 6]

CNC1(C)C2CCC(C2)C1(C)C (stereo unspecified)
inactive: Potency [1] | Potency [2] | Potency [3] | Potency [4] | Potency [5, 6]

CS(=O)(=O)OCCCCOS(C)(=O)=O
-16.9%: activity change, negative = inhibition [5, 6]
inactive: Potency [1] | Potency [2] | Potency [3] | Potency [4] | Potency [5, 6]

COc1ccc(Cl)cc1C(=O)NCCc1ccc(S(=O)(=O)NC(=O)NC2CCCCC2)cc1
4.27%: activity change, negative = inhibition [5, 6]
inactive: Potency [1] | Potency [2] | Potency [3] | Potency [4]

CN(C)c1cc(NC(=O)CNC(C)(C)C)c(O)c2c1C[C@@H]1C[C@H]3[C@H](N(C)C)C(=O)C(C(N)=O)=C(O)[C@@]3(O)C(=O)C1=C2O
inactive: Potency [1] | Potency [2] | Potency [3] | Potency [4]
-25.4%: activity change, negative = inhibition [5, 6]

CC1=NS(=O)(=O)c2cc(Cl)ccc2N1
inactive: Potency [1] | Potency [2] | Potency [3] | Potency [4] | Potency [5, 6]

Cc1cccc(Nc2ccncc2S(=O)(=O)NC(=O)NC(C)C)c1
inactive: Potency [1] | Potency [2] | Potency [3] | Potency [4] | Potency [5, 6]

CCCc1nc2c(C)cc(-c3nc4ccccc4n3C)cc2n1Cc1ccc(-c2ccccc2C(=O)O)cc1
inactive: Potency [1] | Potency [2] | Potency [3] | Potency [4] | Potency [5, 6]
-3.28%: activity change, negative = inhibition [5, 6]

C[C@@H](c1ncncc1F)C(O)(Cn1cncn1)c1ccc(F)cc1F (stereo partly specified)
-1.38%: activity change, negative = inhibition [5, 6]
inactive: Potency [1] | Potency [2] | Potency [3]

CNS(=O)(=O)Cc1ccc2[nH]cc(CCN(C)C)c2c1
inactive: Potency [1] | Potency [2] | Potency [3] | Potency [5, 6]

NC12CC3CC(CC(C3)C1)C2
-26.7%: activity change, negative = inhibition [5, 6]
inactive: Potency [1] | Potency [2] | Potency [3] | Potency [4] | Potency [5, 6]

CN(N=O)C(=O)N[C@@H]1[C@@H](O)[C@H](O)[C@@H](CO)O[C@@H]1O
inactive: Potency [1] | Potency [2] | Potency [3]
-3.87% and -2.3%: activity change, negative = inhibition [5, 6]

COc1ccc(-c2cc(=S)ss2)cc1
inactive: Potency [1] | Potency [2] | Potency [4]

O=C(c1ccccc1)c1ccc2n1CCC2C(=O)O (stereo unspecified)
inactive: Potency [1] | Potency [2] | Potency [3] | Potency [5, 6]

Cc1ccc2c(n1)Oc1ccc(C(C)C(=O)OCC(=O)N(C)C)cc1C2 (stereo unspecified)
inactive: Potency [1] | Potency [2] | Potency [3] | Potency [5, 6]

NC(=O)NO
-10.4%: activity change, negative = inhibition [5, 6]
inactive: Potency [1] | Potency [2] | Potency [3] | Potency [4] | Potency [5, 6]

CC(C)Nc1cccnc1N1CCN(C(=O)c2cc3cc(NS(C)(=O)=O)ccc3[nH]2)CC1
inactive: Potency [1] | Potency [2] | Potency [4] | Potency [5, 6]

O=C1[C@H](CC[C@H](O)c2ccc(F)cc2)[C@@H](c2ccc(O)cc2)N1c1ccc(F)cc1
1.63% and -17.2%: activity change, negative = inhibition [5, 6]
inactive: Potency [1] | Potency [2] | Potency [3]

— PubChem BioAssay (NCATS)
